# ChEMBL document CHEMBL3988442, “University of Dundee, Small-Polar-MMV Screening Library” (2021)
# For some assays here: Potency and affinity values are given separately.
# What was measured:
# Set-up in all cases: scale not given: direction of the effect not stated beside the values
# [1] = target: Protein translocase subunit SecA (Escherichia coli (strain K12)) (UniProt P10408); assay: Assay to Identify E. coli SecA ATPase Inhibitors; assay type: functional; conditions: 30 µM
# [2] = target: T1, Ubiquitin-activating enzyme e1, putative (Leishmania donovani (strain BPK282A1)) (UniProt E9BSI1); assay: Leishmania donovani Ubiquitin Activating Enzyme (LdE1); assay type: functional; conditions: 30 µM
# T1 sequence (whole entry): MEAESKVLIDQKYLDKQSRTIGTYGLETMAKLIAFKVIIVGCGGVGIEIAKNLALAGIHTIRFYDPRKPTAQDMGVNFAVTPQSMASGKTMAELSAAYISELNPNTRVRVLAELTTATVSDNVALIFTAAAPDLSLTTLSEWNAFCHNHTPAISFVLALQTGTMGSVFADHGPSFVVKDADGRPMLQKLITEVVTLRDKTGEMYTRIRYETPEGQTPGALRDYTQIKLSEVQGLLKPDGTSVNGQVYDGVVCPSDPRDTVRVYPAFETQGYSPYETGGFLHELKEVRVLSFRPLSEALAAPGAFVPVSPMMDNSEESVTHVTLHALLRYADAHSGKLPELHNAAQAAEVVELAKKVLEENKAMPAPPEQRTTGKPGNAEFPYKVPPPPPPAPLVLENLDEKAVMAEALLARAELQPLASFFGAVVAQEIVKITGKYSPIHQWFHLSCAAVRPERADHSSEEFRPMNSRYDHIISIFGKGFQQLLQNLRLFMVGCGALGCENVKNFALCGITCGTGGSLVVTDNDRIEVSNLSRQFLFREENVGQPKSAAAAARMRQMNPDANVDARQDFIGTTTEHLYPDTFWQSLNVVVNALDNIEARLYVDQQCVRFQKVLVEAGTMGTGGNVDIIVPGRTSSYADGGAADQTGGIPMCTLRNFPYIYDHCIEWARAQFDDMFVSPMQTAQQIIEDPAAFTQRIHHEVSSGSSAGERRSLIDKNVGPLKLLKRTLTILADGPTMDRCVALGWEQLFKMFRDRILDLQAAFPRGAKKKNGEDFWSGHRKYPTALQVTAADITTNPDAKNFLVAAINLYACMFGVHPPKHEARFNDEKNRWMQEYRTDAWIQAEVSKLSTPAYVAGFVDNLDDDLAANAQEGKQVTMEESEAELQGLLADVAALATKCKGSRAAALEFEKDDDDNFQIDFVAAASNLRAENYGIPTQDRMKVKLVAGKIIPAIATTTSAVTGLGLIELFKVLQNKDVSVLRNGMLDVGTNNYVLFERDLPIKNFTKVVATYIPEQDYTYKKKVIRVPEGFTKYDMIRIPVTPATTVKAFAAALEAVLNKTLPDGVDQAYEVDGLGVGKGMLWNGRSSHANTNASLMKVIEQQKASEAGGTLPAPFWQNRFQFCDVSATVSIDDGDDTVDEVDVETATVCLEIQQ
# [3] = target: AMP-activated protein kinase, AMPK (Homo sapiens) (UniProt P54646+O43741+P54619+Q9UGJ0+Q9Y478+Q13131+Q9UGI9); assay: AMP-dependent Kinase enzyme assay. An in vitro enzyme assay that detects ADP turnover that is directly proportional to AMPK activity. This uses naive AMPK that is activated during the assay with MK-8722; assay type: functional; conditions: 30 µM
# [4] = target: Sialic acid-binding Ig-like lectin 9 (Homo sapiens) (UniProt Q9Y336); assay: Hs-Siglec9 ALPHAscreen SOP 20170721; conditions: 10 µM
# Sequence of Sialic acid-binding Ig-like lectin 9 (Homo sapiens) (Q9Y336 whole entry): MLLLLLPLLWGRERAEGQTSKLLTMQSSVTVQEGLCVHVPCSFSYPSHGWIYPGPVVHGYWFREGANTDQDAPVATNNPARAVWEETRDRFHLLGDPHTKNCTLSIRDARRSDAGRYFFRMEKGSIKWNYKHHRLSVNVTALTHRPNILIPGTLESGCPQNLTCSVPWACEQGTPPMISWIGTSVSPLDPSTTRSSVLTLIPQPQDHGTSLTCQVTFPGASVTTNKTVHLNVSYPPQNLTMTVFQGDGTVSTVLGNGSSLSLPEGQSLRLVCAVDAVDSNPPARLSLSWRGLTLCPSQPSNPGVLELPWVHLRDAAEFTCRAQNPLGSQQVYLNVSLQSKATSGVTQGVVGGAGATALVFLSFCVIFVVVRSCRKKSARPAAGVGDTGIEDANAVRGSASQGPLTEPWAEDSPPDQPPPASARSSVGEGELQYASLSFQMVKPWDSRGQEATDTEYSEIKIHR
# [5] = test system: Trypanosoma cruzi; assay: Trypanosoma cruzi phosphomannomutase and mannose-1-phosphate guanylyltransferase assay; assay type: functional; conditions: 10 µM
# [6] = target: T2, Arginase-2, mitochondrial (Homo sapiens) (UniProt P78540); assay: in vitro enzyme assay to detect the production of urea directly proportional to the activity of Arginase II; assay type: functional; conditions: 33.3 µM; further: in the data most compounds retested in dose-response had high values
# T2 sequence (whole entry): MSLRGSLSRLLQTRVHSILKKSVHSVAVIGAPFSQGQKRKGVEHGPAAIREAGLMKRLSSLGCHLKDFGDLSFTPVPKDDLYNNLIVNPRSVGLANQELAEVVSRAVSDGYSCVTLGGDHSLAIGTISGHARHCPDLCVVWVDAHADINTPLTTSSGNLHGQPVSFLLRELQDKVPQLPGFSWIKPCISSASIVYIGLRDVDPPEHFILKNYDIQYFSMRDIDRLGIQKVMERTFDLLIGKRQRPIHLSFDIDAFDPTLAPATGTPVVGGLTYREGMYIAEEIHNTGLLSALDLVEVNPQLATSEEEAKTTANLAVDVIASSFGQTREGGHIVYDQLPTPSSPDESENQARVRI
# [7] = target: T3, Proteasome subunit beta (Trypanosoma cruzi) (UniProt O96673); assay: Trypanosoma cruzi proteasome chymotrypsin-like activity (TcProtChymo) assay.; further: in the data most compounds retested in dose-response had high values; assay type: functional; conditions: 9.37 µM
# T3 sequence (whole entry): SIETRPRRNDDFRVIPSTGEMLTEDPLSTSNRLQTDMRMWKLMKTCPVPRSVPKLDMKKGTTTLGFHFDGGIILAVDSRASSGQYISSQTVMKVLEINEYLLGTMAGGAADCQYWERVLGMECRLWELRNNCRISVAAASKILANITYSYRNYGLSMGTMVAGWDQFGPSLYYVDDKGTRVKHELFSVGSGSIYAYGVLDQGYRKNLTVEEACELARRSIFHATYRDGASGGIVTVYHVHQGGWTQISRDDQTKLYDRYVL
# [8] = species on record: Homo sapiens; assay: To identify inhibition of the IFN signalling (Jak-Stat) pathway via expression of an eGFP reporter gene under the control of an IFN-stimulated response element (ISRE) containing MxA promoter.; assay type: functional; conditions: 30 µM
# [9] = target: T4, Tyrosyl-tRNA synthetase, putative (Trypanosoma cruzi (strain CL Brener)) (UniProt Q4DSP6); assay: Trypanosoma cruzi tyrosyl tRNA synthetase (TcYRS) _High Tyrosine SOP; assay type: functional; conditions: 30 µM; further: in the data most compounds retested in dose-response had high values
# T4 sequence (whole entry): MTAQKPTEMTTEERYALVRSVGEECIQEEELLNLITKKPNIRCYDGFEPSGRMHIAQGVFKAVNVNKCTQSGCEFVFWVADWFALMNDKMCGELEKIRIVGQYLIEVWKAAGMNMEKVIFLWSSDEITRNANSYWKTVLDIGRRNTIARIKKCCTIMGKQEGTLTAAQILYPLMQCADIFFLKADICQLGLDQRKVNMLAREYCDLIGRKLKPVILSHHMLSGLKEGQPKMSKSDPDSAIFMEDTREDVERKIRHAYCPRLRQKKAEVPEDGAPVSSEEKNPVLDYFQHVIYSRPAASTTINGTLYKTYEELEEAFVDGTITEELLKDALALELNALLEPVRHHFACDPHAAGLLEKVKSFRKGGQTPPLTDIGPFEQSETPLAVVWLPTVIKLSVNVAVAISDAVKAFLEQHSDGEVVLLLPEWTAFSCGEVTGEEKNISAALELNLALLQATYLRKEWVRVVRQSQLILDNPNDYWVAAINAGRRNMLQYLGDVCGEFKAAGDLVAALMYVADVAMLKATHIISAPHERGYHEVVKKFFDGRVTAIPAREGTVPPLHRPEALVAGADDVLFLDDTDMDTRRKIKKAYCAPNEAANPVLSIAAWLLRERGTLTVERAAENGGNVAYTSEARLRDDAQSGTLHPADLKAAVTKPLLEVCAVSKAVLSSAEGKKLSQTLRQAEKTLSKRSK
# [10] = target: T4, Tyrosyl-tRNA synthetase, putative (Trypanosoma cruzi (strain CL Brener)); assay: Trypanosoma cruzi tyrosyl tRNA synthetase (TcYRS) SOP; assay type: functional; conditions: 30 µM
# [11] = target: Chromo domain-containing protein 1 (Saccharomyces cerevisiae (strain ATCC 204508 / S288c) (Baker's yeast)) (UniProt P32657); assay: ScCHD-1 Enzyme Inhibition Assay; assay type: functional; conditions: 30 µM; further: in the data most compounds retested in dose-response had high values
# Sequence of Chromo domain-containing protein 1 (Saccharomyces cerevisiae (strain ATCC 204508 / S288c) (Baker's yeast)) (P32657 whole entry, the tested form may be a part): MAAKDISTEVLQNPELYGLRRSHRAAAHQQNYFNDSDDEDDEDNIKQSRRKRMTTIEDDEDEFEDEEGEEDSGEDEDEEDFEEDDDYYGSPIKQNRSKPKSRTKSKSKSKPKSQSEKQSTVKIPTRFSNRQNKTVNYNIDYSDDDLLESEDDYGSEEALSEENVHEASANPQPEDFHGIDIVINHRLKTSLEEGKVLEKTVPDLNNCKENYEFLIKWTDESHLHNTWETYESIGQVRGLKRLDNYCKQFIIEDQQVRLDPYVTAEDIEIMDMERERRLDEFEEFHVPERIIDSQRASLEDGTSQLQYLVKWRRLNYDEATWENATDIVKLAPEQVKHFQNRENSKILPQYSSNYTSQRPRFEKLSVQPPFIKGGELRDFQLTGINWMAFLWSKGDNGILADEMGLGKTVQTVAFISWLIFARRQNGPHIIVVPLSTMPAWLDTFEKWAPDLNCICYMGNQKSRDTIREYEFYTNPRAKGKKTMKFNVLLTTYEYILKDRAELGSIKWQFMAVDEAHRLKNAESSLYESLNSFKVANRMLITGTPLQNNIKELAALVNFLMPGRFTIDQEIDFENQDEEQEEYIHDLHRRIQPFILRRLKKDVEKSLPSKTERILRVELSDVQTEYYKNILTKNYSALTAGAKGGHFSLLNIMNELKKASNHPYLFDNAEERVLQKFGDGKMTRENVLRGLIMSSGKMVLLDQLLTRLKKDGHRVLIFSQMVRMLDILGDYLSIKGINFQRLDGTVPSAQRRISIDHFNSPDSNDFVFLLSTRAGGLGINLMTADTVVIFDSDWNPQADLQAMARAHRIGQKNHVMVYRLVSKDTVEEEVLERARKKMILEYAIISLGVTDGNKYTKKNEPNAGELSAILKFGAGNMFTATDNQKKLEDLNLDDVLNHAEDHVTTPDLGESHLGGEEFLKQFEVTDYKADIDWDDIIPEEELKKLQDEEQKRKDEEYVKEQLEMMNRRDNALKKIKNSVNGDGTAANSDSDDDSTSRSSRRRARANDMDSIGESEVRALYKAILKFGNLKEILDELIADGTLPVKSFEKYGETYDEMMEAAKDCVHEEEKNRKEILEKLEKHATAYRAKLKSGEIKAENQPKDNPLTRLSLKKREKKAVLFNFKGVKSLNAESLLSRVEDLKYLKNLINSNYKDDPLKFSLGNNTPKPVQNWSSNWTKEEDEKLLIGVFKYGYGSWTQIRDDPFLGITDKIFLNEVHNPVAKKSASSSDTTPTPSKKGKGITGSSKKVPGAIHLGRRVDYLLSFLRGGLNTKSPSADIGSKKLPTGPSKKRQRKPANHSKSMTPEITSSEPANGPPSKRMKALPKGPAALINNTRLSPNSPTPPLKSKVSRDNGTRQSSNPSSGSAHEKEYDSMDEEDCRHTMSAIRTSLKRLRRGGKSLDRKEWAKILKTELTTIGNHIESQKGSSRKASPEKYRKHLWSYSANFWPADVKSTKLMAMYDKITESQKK
# Sequence of Protein translocase subunit SecA (Escherichia coli (strain K12)) (P10408 whole entry): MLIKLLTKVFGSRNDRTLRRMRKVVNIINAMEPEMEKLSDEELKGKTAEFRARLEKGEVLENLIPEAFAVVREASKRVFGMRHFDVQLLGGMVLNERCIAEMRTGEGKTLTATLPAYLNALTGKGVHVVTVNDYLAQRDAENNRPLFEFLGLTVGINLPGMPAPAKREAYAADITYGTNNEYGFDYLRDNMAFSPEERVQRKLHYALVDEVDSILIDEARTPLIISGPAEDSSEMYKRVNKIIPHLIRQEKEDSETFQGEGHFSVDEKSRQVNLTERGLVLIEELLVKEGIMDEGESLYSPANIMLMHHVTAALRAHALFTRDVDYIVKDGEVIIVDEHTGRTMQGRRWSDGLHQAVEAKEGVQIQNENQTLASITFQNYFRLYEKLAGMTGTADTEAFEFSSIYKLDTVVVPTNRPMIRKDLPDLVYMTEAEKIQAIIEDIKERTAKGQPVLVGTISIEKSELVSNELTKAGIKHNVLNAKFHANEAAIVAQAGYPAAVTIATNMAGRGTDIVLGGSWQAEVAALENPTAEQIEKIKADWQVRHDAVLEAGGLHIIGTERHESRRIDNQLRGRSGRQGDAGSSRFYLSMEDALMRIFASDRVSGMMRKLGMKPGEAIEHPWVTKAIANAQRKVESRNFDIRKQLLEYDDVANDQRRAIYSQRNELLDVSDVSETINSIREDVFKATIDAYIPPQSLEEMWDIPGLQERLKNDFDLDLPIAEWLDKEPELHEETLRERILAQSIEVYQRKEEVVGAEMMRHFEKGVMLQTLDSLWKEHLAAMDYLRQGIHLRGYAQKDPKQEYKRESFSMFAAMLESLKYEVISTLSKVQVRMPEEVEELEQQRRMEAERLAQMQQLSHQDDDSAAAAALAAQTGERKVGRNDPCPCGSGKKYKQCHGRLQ
SMILES,Percent Effect [1] [%],Percent Effect [2] [%],Percent Effect [3] [%],Percent Effect [4] [%],Percent Effect [5] [%],Percent Effect [6] [%],Percent Effect [7] [%],Percent Effect [8] [%],Percent Effect [9] [%],Percent Effect [10] [%],Percent Effect [11] [%]
Cn1cc(CN2CCCn3cnc(COCC4CC4)c3C2)cn1,-4.51,8,-1.37,1.51,6.95,-55.7,7.69,-4.29,4.17,15,-7.64
CN1N=C(C(=O)Nc2cc(F)ccc2OCC2CCCO2)CCC1=O (configuration not stated),-1.5,-5.2,12,2.24,7.3,-6.41,6.25,-6.34,1.94,2.44,-8.4
CC(C(=O)Nc1ccc(N2CCCC2)nc1)n1ccnc1 (configuration not stated),-1.03,5.41,-13.4,11.1,0.0943,-8.82,8.65,28.6,5.42,16.1,-8.67
Fc1ccc(-c2nnc(CN3CCOC(Cn4cncn4)C3)o2)cc1 (configuration not stated),-6.46,0,1.39,-4.51,-2.62,3.56,-2.37,19.6,0.971,-14.6,-2.35
O=C(c1ccnnc1)N1C[C@@H](OCC2CCCC2)[C@H]2OCCC[C@H]21,-7.56,8.11,0.254,-1.77,-1.95,3.33,11.8,-12.9,12.9,-8.54,-5.93
CCc1cnc(CNc2ccc(C(=O)N3CCCC(C)C3)cc2C)o1 (configuration not stated),-1.36,-5.2,6.76,-0.151,-0.936,-1.78,8.78,25.1,-0.971,0,-5.54
CCN(CC)C(=O)CCNC(=O)N1CCC(c2ccccc2)C1 (configuration not stated),-1.34,0,-3.55,1.13,0.772,-4.29,0.172,15.7,0.529,4.88,0.238
CCCS(=O)(=O)N1CCO[C@H]2[C@H](OCc3ccccn3)CC[C@@H]21,-9.04,8.11,-5.79,-1.28,-0.977,5,10.1,5.42,10.9,15.8,-2.32
Cc1cc(CN2CCN(C(=O)CCc3cccc(F)c3F)CC2)on1,2.13,0,-6.33,7.49,5.99,10.9,0.862,-0.409,-0.529,4.88,0.403
Cc1ccc(S(=O)(=O)NC2CC2)cc1C,1.16,-1.39,-6.59,11.8,0.875,20.3,0,28.3,-1.05,0,0.926
O=C(CN1CCC(C(=O)c2cc(F)ccc2F)CC1)NC1CCCC1,-10.1,-5.26,13.8,-3.6,-1.46,5.92,8.53,26.2,1.06,0,-3.84
CS(=O)(=O)NCc1nnc2n1CCN(CC1CC1)C2,-5.86,8.11,5.91,-4.89,-0.293,-2.23,18.6,-21.1,5.41,12.8,-2.16
O=C(c1ccccc1-n1cccn1)N1CCCN(c2cccnn2)CC1,-2.4,-15.6,5.31,10.5,-0.294,1.05,9.46,-6.03,0.952,9.41,-13.5
CC(C)c1nc(CN(C)CC2CCN(CCO)CC2)no1,-2.78,0,-3.56,0.371,-1.35,2.86,1.9,1.02,2.65,9.76,-3.71
CCn1nc(C)c2nc(C(C)C)nc(NCCCO)c21,-2.47,12,4.47,13.2,1.97,0.176,12.6,33.7,4.23,12.8,-6.99
Fc1ccc(CN2CCCC(c3nnc(-c4cnccn4)o3)C2)cc1F (configuration not stated),-9.81,14.9,-1.12,9.24,-0.198,-3.02,12,1.34,6.45,14.3,-26.6
CN(Cc1nnc2n1CCC2)C(=O)Cc1ccc2c(c1)OCCO2,-1.44,13.5,-8.06,-5.38,4.25,-5.21,13.7,10.6,4.43,18.5,-8.36
CCOc1cc(C)nc(N2CCN(Cc3nccn3C)CC2)n1,0.029,4.17,-6.46,13.8,0.875,12.4,11.2,4.49,5.26,7.69,-4.66
CC(C)(C)C(=O)NCCC(=O)NS(=O)(=O)c1ccc2c(c1)OCCO2,-4.61,5.48,0.75,8.35,7.64,-0.909,7.1,-22.6,5.38,10,-1.32
O=C(COC[C@H]1CC[C@H]2[C@H](CCN2c2ncccn2)O1)N1CCCC1,-2.35,24.7,-1.6,1.45,0,-1.2,7.62,13.1,5.21,13.6,-1.93
Cn1cnnc1C1CCCN(C(=O)NCc2cc[nH]n2)C1 (configuration not stated),-1.36,18.4,-12.9,-7.02,4.01,-2.16,9.05,4.39,6.4,18.5,-8.86
O=C(COCc1nc(-c2ccncc2)no1)NC1CCCCC1,-6.1,7.79,1.21,9.68,2.46,0,7.65,5.36,7.53,13.6,-2.34
